# Assay outcomes from PubChem BioAssay.
# In the library only some 5.7% were active in any assay of this set; here they are far more common.
# Giardia kill – kills Giardia lamblia; Giardia lamblia trophozoite viability; AID 540267; activity change, % at 7.66 µM, hits read low; hit rate 0.15% among 340,000; in the data active means activity change below about -80%; inconclusive means between about -30% and that limit;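 further: parasites exposed to compound for two days anaerobically before the ATP read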
#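 Luminescence from cellular ATP indicates surviving trophozoites (100 cells/well) following 48 hrs anaerobic compound treatment at 37 deg C; signal develops 15-30 min at room temperature.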
# KB-V1 cytotox – kills drug-selected multidrug resistant KB-V1 cells. hit rate 3.4% among 400,000. Potency, µM (titrated, usually from 46.1 µM), actives largely listed as cytotoxic. AID 1347076. KB-V1 MDR cells viability, CellTiter-Glo, 72 h; further: potency means the concentration at half of the fitted maximal effect; nearly all actives have a fitted effect of over 60% in size
#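 Cells of the MDR subline KB-V1 are plated, dosed with compound at multiple concentrations, and incubated 72 h at 37 degrees C; CellTiter-Glo is then added and luminescence read after 10 min.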
# A549 tox – A549 cytotoxicity, counter-screen for Nrf2 inhibitors; hit rate 0.16% among 390,000; Potency, µM (series often up to 46 µM), for inactives: top-dose activity change, negative = cytotoxicity, usual class: inhibitors; A549 ARE-Fluc cells, CellTiter-Fluor viability, 18-24 h; further: potency means the concentration at half of the fitted maximal effect
#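 Cytotoxicity counterscreen: CellTiter-Fluor fluorescence was measured in A549 ARE_Fluc cells after 18-24 h of compound exposure in a concentration series. The subsequent BugLite luminescent read reports ARE-luciferase activity.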
# KB-3-1 tox – KB-3-1 parental cell cytotoxicity; KB-3-1 viability, CellTiter-Glo ATP luminescence, 72 h; Potency, µM (doses to about 46.1 µM), actives largely listed as cytotoxic; hit rate 1.4% among 400,000; AID 1347075; further: potency means the concentration at half of the fitted maximal effect; nearly all actives have a fitted effect of over 60% in size
#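 Cytotoxicity in the drug-sensitive parental line KB-3-1 was scored as loss of CellTiter-Glo luminescence following 72 h incubation with compound. Values come from curve fitting of normalized concentration-response data.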
# Nrf2 inh – blocks Nrf2 signaling | A549 ARE-Fluc reporter, luciferase luminescence, 18-24 h | Potency, µM (doses to about 46 µM), for inactives: at the highest dose activity change, negative = inhibition, usual class: inhibitors | hit rate 2.1% among 360,000 | AID 504444; further: potency means the concentration at half of the fitted maximal effect; nearly all actives have a fitted effect of over 60% in size
#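 A549 ARE_Fluc cells, 5000/well, 5% FBS OPTI-MEM; compounds in dose-response, 18-24 h at 37 °C/5% CO2; CellTiter-Fluor viability read (Ex 405/Em 525), then BugLite luciferase luminescence = Nrf2 activity.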
# PI4K2A block – PI4K2A (human) kinase inhibition; Q9BTU6; purified PI4K2A, ADP-Glo luminescence, 1 h; active compounds read low; activity change, negative = inhibition, % at 76.9 µM; hit rate 0.13% among 420,000; in the data active means activity change below about -50%; inconclusive means mostly about -30% to -49%;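 further: -100% = wells without enzyme as full effect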
# Target sequence (Q9BTU6 whole entry, looked up): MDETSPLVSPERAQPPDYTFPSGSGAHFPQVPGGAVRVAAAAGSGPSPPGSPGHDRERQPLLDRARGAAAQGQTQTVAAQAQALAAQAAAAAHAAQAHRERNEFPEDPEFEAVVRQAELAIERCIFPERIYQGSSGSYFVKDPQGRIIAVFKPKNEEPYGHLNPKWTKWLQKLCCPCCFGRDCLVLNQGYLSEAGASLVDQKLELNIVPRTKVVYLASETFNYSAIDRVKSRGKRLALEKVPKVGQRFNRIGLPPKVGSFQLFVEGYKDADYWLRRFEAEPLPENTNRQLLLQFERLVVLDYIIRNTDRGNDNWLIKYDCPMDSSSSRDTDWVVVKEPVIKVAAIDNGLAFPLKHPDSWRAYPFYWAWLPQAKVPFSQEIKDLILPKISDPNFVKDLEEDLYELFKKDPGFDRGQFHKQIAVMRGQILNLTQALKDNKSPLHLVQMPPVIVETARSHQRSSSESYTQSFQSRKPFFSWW
#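 Compounds are screened against recombinant PI4K2A using PI as substrate and ATP, the latter dispensed at 300 microM. Reactions run one hour at ambient temperature before ADP-Glo detection; full inhibition defined by wells lacking enzyme.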
# An asterisk follows results filed as active; i = inactive; ? = inconclusive; . = no result given; [ ] = another dose, or the depositor's remark. Unless noted, the call rests on the fitted dose curve; in most records, active means well fitted curve in the direction sought with a large enough effect; inconclusive means small, poorly fitted or top-dose-only effect, or another doubt; inactive means no such curve, though single readings can be large; an effect the other way counts as inactive or inconclusive. Unless noted, on the % scale 0 is the no-effect control and ±100 the full control effect.
SMILES,Giardia kill,KB-V1 cytotox,A549 tox,KB-3-1 tox,Nrf2 inh,PI4K2A block
COc1cc(C(=O)/C=C/c2cccnc2)c([N+](=O)[O-])cc1OC,-90*,i,?,?,18µM*,-7
COc1ccc(CCNC(=S)Nc2cc(C)cc(C)c2)cc1,-19,18µM*,9%,i,.,11
CCCC(=O)NCc1nc2cccnc2n1Cc1ccc(F)cc1,.,.,6%,.,.,-6
O=C(Nc1nccs1)c1ccc(COc2ccccc2Br)o1,2,15µM*,3%,?,-16%,-4
O=[N+]([O-])c1nn(-c2ccc3c(c2)OCCO3)n(O)c1=NC1CCCC1,?,i,-13%,i,?,1
O=C(NCc1cccc(Br)c1)c1ccc(-n2cnc3cccnc32)cc1,.,i,9%,i,?,1
O=C(Nc1ccn(Cc2c(F)c(F)cc(F)c2F)n1)c1ccc(COc2cc(Cl)ccc2Cl)o1,5,i,2%,i,?,-2
O=C(CN1C(=O)CC(c2ccccc2)Sc2ccccc21)Nc1cccc(Cl)c1 (stereo not given),.,21µM*,-19%,?,?,8
Cc1ccc(NC(=O)Nc2ccc3c(c2)OCO3)nc1,10,i,23%,i,?,-1
Cc1cn([C@@H]2O[C@H](CO)[C@@H](O)[C@H]2F)c(=O)[nH]c1=O,.,.,.,.,.,1
Cc1ccc(CNC(=O)C2CCCN(S(=O)(=O)c3ccc4c(c3)oc(=O)n4C)C2)cc1 (stereo not given),.,i,5%,i,-3%,-1
CCC(=O)NC(c1cccs1)c1ccc2cccnc2c1O (stereo not given),5,?,-8%,i,?,-2
Cc1cc2c(s1)c1cnn(Cc3c(Cl)cccc3Cl)c(=O)c1n2C,.,.,-7%,.,4%,.
COC(=O)[C@@]12C[C@@H](CC(=O)NCCc3ccccc3OC)C(=O)N(Cc3cccc4ccccc34)C1=CCC(C)(C)C2,.,23µM*,.,?,.,6
COc1cc(/C=C(/C#N)c2ccc(F)cc2)ccc1Oc1ccc([N+](=O)[O-])cn1,5,2.3µM*,-7%,?,?,1
CCCc1c(-c2cccc(Cl)c2)ncn1CCc1ccccc1OC,.,15µM*,.,?,.,8
Cc1ccccc1C(=O)Nc1ccccc1C(=O)NCc1ccccc1,8,21µM*,-2%,i,15%,-3
COc1ccc(N2CCN(C(=O)CSc3nnc4c(C)cc5cc(C)ccc5n34)CC2)cc1,22,5.8µM*,3%,i,-3%,-5
O=C(Cc1ccccc1[N+](=O)[O-])Nc1cccc(S(=O)(=O)NC2=NCCCCC2)c1,-29,i,11%,i,?,2
COc1cc(C2Sc3ccccc3NC3=C2C(=O)OC3)cc(OC)c1OC (stereo not given),-5,i,-4%,23µM*,-10%,2
Cc1cc(OCCCCNC(C)C)cc(C(C)C)c1,35,21µM*,-8%,i,-9%,2
O=C(CNC(=O)c1ccccc1)OCC(=O)c1cccc2ccccc12,6,i,0%,?,5%,.
COc1ccc(Cn2c(C3CC3)nc3ccc(NC(=O)C4CC4)cc3c2=O)cc1,3,23µM*,0%,?,?,1
COc1ccc2[nH]c3c(NCc4ccco4)ncnc3c2c1,-3,?,7%,?,?,-6
Cc1ccccc1-n1nc(C(=O)c2cccs2)cc(-c2nc3ccccc3[nH]2)c1=N,29,2.3µM*,?,i,7%,0
SMILES,Giardia kill,KB-V1 cytotox,A549 tox,KB-3-1 tox,Nrf2 inh,PI4K2A block
CN(C)C(CNC(=O)c1cc(S(=O)(=O)N(C)Cc2ccccc2)ccc1Cl)c1ccco1 (stereo not given),-5,i,-8%,i,15µM*,-7
COc1ccc(CCNC(=O)C2CCCN(Cc3nc(-c4ccccc4C)oc3C)C2)cc1OC (stereo not given),0,16µM*,.,i,?,-3
Cc1nn(Cc2ccc(C(=O)N3N=C(C(F)F)CC3(O)C(F)F)o2)c(C)c1[N+](=O)[O-] (stereo not given),-25,?,0%,i,?,-2
O=C(OC12CCCN(C1)/C(=C/c1ccc(Cl)cc1)C2)c1ccno1 (stereo not given),.,.,.,.,.,-1
COc1ccc(OC)c(S(=O)(=O)Nc2cc(OC)c(Cl)cc2OC)c1,4,i,1%[1.84 µM],i,?,6
COCCCN1C(=O)C(CC(=O)NCCc2ccccn2)CC(C(=O)N(C(C)C)C(C)C)=C1C (stereo not given),.,i,.,i,.,2
CN(CCOc1ccccc1)CC(O)COc1ccccc1 (stereo not given),-10,i,-2%,i,-5%,1
CC(C)NC(=O)Cn1c(SCC(=O)NC2CCCC2)nc2ccccc21,0,i,-6%,i,7%,1
C=CCn1c(CSCc2ccccc2)nnc1SCC(=O)N1CCN(c2ccccc2)CC1,16,10µM*,-7%,i,?,-2
S=C(Nc1cc(Cl)cc(Cl)c1)NC(c1ccccc1)c1ccccc1,.,.,.,.,.,11
COc1ccc(/C=C/C(=O)NC(C)(C)C)cc1S(=O)(=O)N1CCOCC1,2,i,-1%,i,12%,0
Oc1ccc2ccccc2c1SSc1c(O)ccc2ccccc12,.,.,.,.,.,-11
O=C(NCc1ccccc1)c1ccc(C(=O)N(C2CCCCC2)C2CCCCC2)cc1,14,23µM*,?,?,.,-3
COc1cc(C)c(C(C)C)cc1S(=O)(=O)n1cnc(C)c1,-12,?,3%,5.2µM*,17%,0
COc1ccc(C2CC(=O)N(CC(=O)NCC3CCCO3)c3ccccc3S2)cc1OC (stereo not given),2,i,6%,i,-3%,3
CCN(CC)c1ccc2cc(-c3nc(-c4ccc(OC)cc4)cs3)c(=O)oc2c1,1,18µM*,?,i,14%,-5
O=C(Nc1ccccc1C(F)(F)F)O[C@@H]1CC[C@@]23CCCN2C(=O)CCC[C@H]3C1,.,.,.,.,.,-2
CCOc1ccc(NC(=O)CN2CCSc3ccc(S(=O)(=O)N4CCCC4)cc32)cc1,.,10µM*,?,?,.,-1
COc1ccc(-c2nnc(SCC(=O)Nc3ncc(C)s3)n2-c2ccccc2)cc1OC,10,?,-21%,21µM*,-3%,1
